{"source": "PubChem BioAssay (Tox21)", "note": "Inconclusive results are not listed. Active and inactive are the calls of the source. Calls come from the whole dose curve; as a rule, active = well fitted cell-killing curve with a large enough effect in the repeat runs; inconclusive = weak or mixed curves, or effect the other way; inactive = flat fitted curve, though single readings scatter. % is set by controls: 0 for no effect and ±100 for the full control effect."}
{"assay": "qHTS assay to identify small molecule antagonists of the estrogen receptor alpha (ER-alpha) signaling pathway using the BG1 cell line in the presence of 0.1 nM 17-beta-estradiol - cell viability counter screen (AID 1259241); note: nearly all actives have a fitted effect of over 40% in size", "settings": "VM7Luc4E2 (BG1) viability, CellTiter-Fluor protease, 22 h, 0.1 nM estradiol agonist added; series mostly up to 92.4 µM; activity change, negative = cytotoxicity: at the top concentration", "method_in_brief": "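Estradiol-stimulated (0.1 nM) VM7Luc4E2 cells exposed to compounds 22 hr; viability measured by fluorescence of cleaved CellTiter-Fluor substrate after 30 min.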"}
{"smiles": "O=C1OC(=O)c2cc([N+](=O)[O-])ccc21", "activity change, negative = cytotoxicity": "-0.0116% (inactive)"}
{"smiles": "CCCCCCCCCCC1CO1", "note": "(configuration not stated)", "activity change, negative = cytotoxicity": "-2.42% (inactive)"}
{"smiles": "CCCC=O", "activity change, negative = cytotoxicity": "6.24% (inactive)"}
{"smiles": "Cc1cc(C)c(NC(=O)CN(CC(=O)O)CC(=O)O)c(C)c1Br", "activity change, negative = cytotoxicity": "3.67% [at 42.5 µM] (inactive)"}
{"smiles": "Cc1ccccc1C(=O)O", "activity change, negative = cytotoxicity": "17.6% (inactive)"}
{"smiles": "CO[Si](CCCNCCC[Si](OC)(OC)OC)(OC)OC", "activity change, negative = cytotoxicity": "6.6% (inactive)"}
{"smiles": "FC(F)(F)C(F)(F)C(F)(F)C(F)(F)C(F)(F)C(F)(F)C(F)(F)C(F)(F)C(F)(F)C(F)(F)F", "activity change, negative = cytotoxicity": "-0.635% [at 8.39 µM] (inactive)"}
{"smiles": "CC(C)CCCC(C)CCCC(C)CCCCC(C)CCCC(C)CCCC(C)C", "note": "(configuration not stated)", "activity change, negative = cytotoxicity": "5.15% [at 42.5 µM] (inactive)"}
{"smiles": "CC(C)=CC(=O)O", "activity change, negative = cytotoxicity": "8.9% (inactive)"}
{"smiles": "C1C2OC2C2C1C1CC2C2OC12", "note": "(configuration not stated)", "activity change, negative = cytotoxicity": "8.43% (inactive)"}
{"smiles": "C=CCOCC(O)CS(=O)(=O)O", "note": "(configuration not stated)", "activity change, negative = cytotoxicity": "3.48% (inactive)"}
{"smiles": "C(=C(c1ccccc1)c1ccccc1)c1ccccc1", "activity change, negative = cytotoxicity": "12.1% (inactive)"}
{"smiles": "CN(C)CCn1nnnc1SCC1=C(C(=O)O)N2C(=O)[C@@H](NC(=O)Cc3csc(N)n3)[C@H]2SC1", "activity change, negative = cytotoxicity": "-0.545% [at 42.5 µM] (inactive)"}
{"smiles": "CSc1ccc(C=O)cc1", "activity change, negative = cytotoxicity": "-14.7% (inactive)"}
{"smiles": "Oc1ccc2c(c1)OC[C@@H](N1CCC(O)(c3ccc(F)cc3)CC1)[C@H]2O", "activity change, negative = cytotoxicity": "1.14% [at 42.5 µM] (inactive)"}
{"smiles": "OC/C=C/c1ccccc1", "activity change, negative = cytotoxicity": "2.07% (inactive)"}
{"smiles": "C#CC(C)(O)CC(C)C", "note": "(configuration not stated)", "activity change, negative = cytotoxicity": "2.2% (inactive)"}
{"smiles": "CCCC(C)C(=O)O", "note": "(configuration not stated)", "activity change, negative = cytotoxicity": "-12.6% (inactive)"}
{"smiles": "CC/C=C\\C#N", "activity change, negative = cytotoxicity": "-18% (inactive)"}
{"assay": "qHTS assay to identify small molecule antagonists of the androgen receptor (AR) signaling pathway using the MDA cell line in the presence of 0.5 nM R1881 - cell viability counter screen (AID 1259242); note: nearly all actives have a fitted effect of over 45% in size", "settings": "MDA-kb2 viability, CellTiter-Fluor protease fluorescence, 16 h; series mostly up to 92.4 µM; viability change, negative = cytotoxic: at the top concentration", "method_in_brief": "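MDA-kb2 cells (human breast carcinoma, stably carrying MMTV-luciferase reporter) were exposed to compounds with 0.5 nM R1881 (final) for 16 hr at 37C, 0% CO2; viability then read as live-cell protease fluorescence (CellTiter-Fluor, 30 min) in the same wells.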"}
{"smiles": "O=C(O)/C=C/c1ccc(Cn2ccnc2)cc1", "viability change, negative = cytotoxic": "3.05% [at 42.5 µM] (inactive)"}
{"smiles": "NC1CCN(c2cccc(Cl)n2)CC1", "viability change, negative = cytotoxic": "-2.35% [at 42.5 µM] (inactive)"}
{"smiles": "CC(C)CCOC(=O)CC(C)C", "viability change, negative = cytotoxic": "1.19% (inactive)"}
{"smiles": "C[C@H]1O[C@@H](n2cc(F)c(=O)[nH]c2=O)[C@H](O)[C@@H]1O", "viability change, negative = cytotoxic": "1.27% [at 42.5 µM] (inactive)"}
{"smiles": "Nc1cc(N)cc(C(=O)O)c1", "viability change, negative = cytotoxic": "1.24% (inactive)"}
{"smiles": "CCO[Si](C)(OCC)OCC", "viability change, negative = cytotoxic": "-0.0589% (inactive)"}
{"smiles": "CCN1CCCC1CNC(=O)c1cc(S(N)(=O)=O)ccc1OC", "note": "(configuration not stated)", "viability change, negative = cytotoxic": "-17.6% (inactive)"}
{"smiles": "COc1ccc(COC=O)cc1", "viability change, negative = cytotoxic": "4.7% (inactive)"}
{"smiles": "C#CC(O)CCCCC", "note": "(configuration not stated)", "viability change, negative = cytotoxic": "0.182% (inactive)"}
{"smiles": "CCC(=O)Nc1cccc(N)c1", "viability change, negative = cytotoxic": "4.13% (inactive)"}
{"smiles": "O=S(=O)(O)c1ccccc1O", "viability change, negative = cytotoxic": "3.98% (inactive)"}
{"smiles": "CC(C)(C)C(=O)/C=C/c1ccc(Cl)cc1", "viability change, negative = cytotoxic": "-1.47% (inactive)"}
{"smiles": "CCCCC1CCCCC(=O)O1", "note": "(configuration not stated)", "viability change, negative = cytotoxic": "8.47% (inactive)"}
{"smiles": "COC(=O)c1ccc(C(=O)OC)c(C(=O)OC)c1", "viability change, negative = cytotoxic": "0.151% (inactive)"}
{"smiles": "NS(=O)(=O)c1cc2c(cc1C(F)(F)F)NC(Cc1ccccc1)NS2(=O)=O", "note": "(configuration not stated)", "viability change, negative = cytotoxic": "1.13% [at 42.5 µM] (inactive)"}
{"smiles": "CC(C)c1cccc(C(C)C)c1N", "viability change, negative = cytotoxic": "-0.529% (inactive)"}
{"smiles": "Nc1ncnc2c1ncn2Cc1c(F)cccc1Cl", "viability change, negative = cytotoxic": "0.951% [at 42.5 µM] (inactive)"}
{"smiles": "CC(=O)O[C@H](CC(=O)[O-])C[N+](C)(C)C", "viability change, negative = cytotoxic": "4.41% (inactive)"}
{"smiles": "N#CC1(O)CCCCC1", "viability change, negative = cytotoxic": "2.43% (inactive)"}
{"smiles": "O=C1OC(=O)c2cc([N+](=O)[O-])ccc21", "viability change, negative = cytotoxic": "-3.34% (inactive)"}
{"smiles": "CCCCCCCCCCC1CO1", "note": "(configuration not stated)", "viability change, negative = cytotoxic": "-0.532% (inactive)"}
{"smiles": "CCCC=O", "viability change, negative = cytotoxic": "1.8% (inactive)"}
{"smiles": "Cc1cc(C)c(NC(=O)CN(CC(=O)O)CC(=O)O)c(C)c1Br", "viability change, negative = cytotoxic": "1.62% [at 42.5 µM] (inactive)"}
{"smiles": "Cc1ccccc1C(=O)O", "viability change, negative = cytotoxic": "4.5% (inactive)"}
{"smiles": "CO[Si](CCCNCCC[Si](OC)(OC)OC)(OC)OC", "viability change, negative = cytotoxic": "-0.366% (inactive)"}
{"smiles": "FC(F)(F)C(F)(F)C(F)(F)C(F)(F)C(F)(F)C(F)(F)C(F)(F)C(F)(F)C(F)(F)C(F)(F)F", "viability change, negative = cytotoxic": "-3% [at 8.39 µM] (inactive)"}
{"smiles": "CC(C)CCCC(C)CCCC(C)CCCCC(C)CCCC(C)CCCC(C)C", "note": "(configuration not stated)", "viability change, negative = cytotoxic": "5.28% [at 42.5 µM] (inactive)"}
{"smiles": "CC(C)=CC(=O)O", "viability change, negative = cytotoxic": "0.354% (inactive)"}
{"smiles": "C1C2OC2C2C1C1CC2C2OC12", "note": "(configuration not stated)", "viability change, negative = cytotoxic": "0.344% (inactive)"}
{"smiles": "C=CCOCC(O)CS(=O)(=O)O", "note": "(configuration not stated)", "viability change, negative = cytotoxic": "5.22% (inactive)"}
{"smiles": "C(=C(c1ccccc1)c1ccccc1)c1ccccc1", "viability change, negative = cytotoxic": "-1.48% (inactive)"}
{"smiles": "CN(C)CCn1nnnc1SCC1=C(C(=O)O)N2C(=O)[C@@H](NC(=O)Cc3csc(N)n3)[C@H]2SC1", "viability change, negative = cytotoxic": "1.24% [at 42.5 µM] (inactive)"}
{"smiles": "CSc1ccc(C=O)cc1", "viability change, negative = cytotoxic": "3.55% (inactive)"}
{"smiles": "Oc1ccc2c(c1)OC[C@@H](N1CCC(O)(c3ccc(F)cc3)CC1)[C@H]2O", "viability change, negative = cytotoxic": "7.31% [at 42.5 µM] (inactive)"}
{"smiles": "OC/C=C/c1ccccc1", "viability change, negative = cytotoxic": "1.4% (inactive)"}
{"smiles": "C#CC(C)(O)CC(C)C", "note": "(configuration not stated)", "viability change, negative = cytotoxic": "2.53% (inactive)"}
{"smiles": "CCCC(C)C(=O)O", "note": "(configuration not stated)", "viability change, negative = cytotoxic": "4.05% (inactive)"}
{"smiles": "CC/C=C\\C#N", "viability change, negative = cytotoxic": "0.0111% (inactive)"}
